Hit rate of the full screen: of about 5,500 compounds, about 2,000 (36%) were called active. Another 18% or so got no clear call; they are omitted. No stated cut-off is given here; in the data, active means normalized growth mostly below about 0.91 (no sharp cut-off); inconclusive means no clear call, values can overlap the other calls; inactive means mostly above about 0.92. The list shows a part of the results.
Assay: chemical genetic growth profiling, strain panel (AID 1159580);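 further: tested at 20 µM; growth read once vehicle control cultures reached saturation at 30 °C; 1 = growth at the plate median or of vehicle wells; lower values mean less growth of the strain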
Conditions: growth OD

Measured: normalized growth

CC(C)=CCc1c(O)cc(C)oc1=O
inactive: S. cerevisiae deletion strains, locus YBR021W, strain FUR4, active compounds read low 1.01 | S. cerevisiae deletion strains, locus YBR229C, strain ROT2, active compounds read low 0.99 | S. cerevisiae deletion strains, locus YCL029C, strain bik1, active compounds read low 0.97 | S. cerevisiae deletion strains, locus YDL035C, strain GPR1, active compounds read low 1.11 | S. cerevisiae deletion strains, locus YDL074C, strain BRE1, active compounds read low 1.12 | S. cerevisiae deletion strains, locus YDL101C, strain DUN1, active compounds read low 0.998 | S. cerevisiae deletion strains, locus YDL185W, strain tfp1, active compounds read low 0.961 | S. cerevisiae deletion strains, locus YDL192W, strain arf1, active compounds read low 1.01 | S. cerevisiae deletion strains, locus YDR101C, strain arx1, active compounds read low 1.01 | S. cerevisiae deletion strains, locus YDR150W, strain NUM1, active compounds read low 1.01 | S. cerevisiae deletion strains, locus YDR162C, strain NBP2, active compounds read low 1.03 | S. cerevisiae deletion strains, locus YDR318W, strain mcm21, active compounds read low 0.986 | S. cerevisiae deletion strains, locus YDR388W, active compounds read low 0.994 | S. cerevisiae deletion strains, locus YDR502C, strain sam2, active compounds read low 0.995 | S. cerevisiae deletion strains, locus YEL061C, strain CIN8, active compounds read low 1.03 | S. cerevisiae deletion strains, locus YER110C, active compounds read low 0.982 | S. cerevisiae deletion strains, locus YER155C, strain BEM2, active compounds read low 0.963 | S. cerevisiae deletion strains, locus YER167W, strain BCK2, active compounds read low 0.991 | S. cerevisiae deletion strains, locus YGL078C, strain dbp3, active compounds read low 0.981 | S. cerevisiae deletion strains, locus YGL086W, strain mad1, active compounds read low 1.01 | S. cerevisiae deletion strains, locus YGL248W, strain PDE1, active compounds read low 1.03 | S. cerevisiae deletion strains, locus YGR135W, strain pre9, active compounds read low 1 | S. cerevisiae deletion strains, locus YGR252W, strain gcn5, active compounds read low 1.03 | S. cerevisiae deletion strains, locus YHR079C, strain IRE1 (second series), active compounds read low 0.962 | S. cerevisiae deletion strains, locus YHR094C, strain hxt1, active compounds read low 0.978 | S. cerevisiae deletion strains, locus YHR129C, strain ARP1, active compounds read low 1.02 | S. cerevisiae deletion strains, locus YHR200W, strain rpn10, active compounds read low 0.975 | S. cerevisiae deletion strains, locus YIL066C, strain RNR3, active compounds read low 1 | S. cerevisiae deletion strains, locus YIL073C, strain SPO22, active compounds read low 1.08 | S. cerevisiae deletion strains, locus YIL125W, strain kgd1, active compounds read low 0.981 | S. cerevisiae deletion strains, locus YIR030C, strain dcg1, active compounds read low 0.991 | S. cerevisiae deletion strains, locus YJL095W, strain BCK1, active compounds read low 1.04 | S. cerevisiae deletion strains, locus YJL134W, strain LCB3, active compounds read low 0.988 | S. cerevisiae deletion strains, locus YJL168C, strain set2, active compounds read low 0.967 | S. cerevisiae deletion strains, locus YJL187C, strain SWE1 (second series), active compounds read low 1 | S. cerevisiae deletion strains, locus YJR043C, strain POL32, active compounds read low 1.08 | S. cerevisiae deletion strains, locus YKL009W, strain mrt4, active compounds read low 1.01 | S. cerevisiae deletion strains, locus YKL068W, active compounds read low 0.98 | S. cerevisiae deletion strains, locus YKL085W, strain MDH1 (second series), active compounds read low 0.972 | S. cerevisiae deletion strains, locus YKL085W, strain MDH1, active compounds read low 0.972 | S. cerevisiae deletion strains, locus YKL190W, strain CNB1, active compounds read low 1.02 | S. cerevisiae deletion strains, locus YKR001C, strain vps1, active compounds read low 1.03 | S. cerevisiae deletion strains, locus YLR039C, strain RIC1, active compounds read low 1.21 | S. cerevisiae deletion strains, locus YLR058C, strain SHM2, active compounds read low 1.01 | S. cerevisiae deletion strains, locus YLR102C, strain apc9, active compounds read low 0.953 | S. cerevisiae deletion strains, locus YLR262C, strain YPT6, active compounds read low 1.19 | S. cerevisiae deletion strains, locus YLR268W, strain sec22, active compounds read low 0.999 | S. cerevisiae deletion strains, locus YLR330W, strain CHS5, active compounds read low 1.01 | S. cerevisiae deletion strains, locus YLR371W, strain rom2, active compounds read low 0.983 | S. cerevisiae deletion strains, locus YLR418C, strain cdc73, active compounds read low 0.987 | S. cerevisiae deletion strains, locus YML016C, strain PPZ1, active compounds read low 0.982 | S. cerevisiae deletion strains, locus YML032C, strain rad52, active compounds read low 0.994 | S. cerevisiae deletion strains, locus YML124C, strain tub3, active compounds read low 0.973 | S. cerevisiae deletion strains, locus YMR078C, strain ctf18, active compounds read low 0.98 | S. cerevisiae deletion strains, locus YMR223W, strain ubp8, active compounds read low 0.99 | S. cerevisiae deletion strains, locus YMR307W, strain GAS1, active compounds read low 1.13 | S. cerevisiae deletion strains, locus YNL067W, strain RPL9B, active compounds read low 1.02 | S. cerevisiae deletion strains, locus YNL128W, strain TEP1, active compounds read low 1.01 | S. cerevisiae deletion strains, locus YNL233W, strain BNI4, active compounds read low 1.05 | S. cerevisiae deletion strains, locus YNL250W, strain rad50, active compounds read low 0.94 | S. cerevisiae deletion strains, locus YNL271C, strain bni1, active compounds read low 0.986 | S. cerevisiae deletion strains, locus YNL298W, strain CLA4, active compounds read low 0.981 | S. cerevisiae deletion strains, locus YNL307C, strain MCK1, active compounds read low 1 | S. cerevisiae deletion strains, locus YNL322C, strain KRE1, active compounds read low 0.995 | S. cerevisiae deletion strains, locus YNR052C, strain pop2, active compounds read low 0.99 | S. cerevisiae deletion strains, locus YOL006C, strain TOP1, active compounds read low 1.26 | S. cerevisiae deletion strains, locus YOL012C, strain htz1 0.881 | S. cerevisiae deletion strains, locus YOL147C, strain pex11, active compounds read low 0.973 | S. cerevisiae deletion strains, locus YOR061W, strain CKA2, active compounds read low 0.991 | S. cerevisiae deletion strains, locus YOR069W, strain VPS5, active compounds read low 0.989 | S. cerevisiae deletion strains, locus YOR136W, strain idh2, active compounds read low 0.972 | S. cerevisiae deletion strains, locus YOR144C, strain elg1, active compounds read low 0.964 | S. cerevisiae deletion strains, locus YOR184W, strain ser1, active compounds read low 1.07 | S. cerevisiae deletion strains, locus YOR316C, strain cot1, active compounds read low 0.971 | S. cerevisiae deletion strains, locus YPL055C, strain LGE1, active compounds read low 1.1 | S. cerevisiae deletion strains, locus YPL241C, strain CIN2, active compounds read low 0.997 | S. cerevisiae deletion strains, locus YPR119W, strain clb2, active compounds read low 0.963 | S. cerevisiae deletion strains, locus YPR141C, strain kar3, active compounds read low 0.954 | S. cerevisiae deletion strains, locus YPR163C, strain tif3, active compounds read low 0.995 | S. cerevisiae deletion strains, locus YPR167C, strain met16, active compounds read low 0.995 | S. cerevisiae deletion strains, strain wtn01, active compounds read low 1.01 | S. cerevisiae strains, strain wild type, active compounds read low 1.04

Reference: PubChem BioAssay AID1159580 (chemical genetic matrix, 2015)
